Measured values reported in the supplement of paper PMC13380429.
Counter-ions that a name gives are not always drawn.

Legend:
[1] = tested on: Vero E6 infected with SARS-CoV-2; assay: morphology score (similarity to uninfected cells); higher = more like uninfected cells; settings: 24 h
[2] = tested on: Vero E6 infected with SARS-CoV-2; assay: SARS-CoV-2 infection rate relative to infected DMSO; higher = more infection, active = 60 or less; settings: 24 h
[3] = tested on: Vero E6 infected with SARS-CoV-2; assay: inhibition of SARS-CoV-2 cytopathic effect; higher = more antiviral protection, active = above 15; settings: 48 h

With `N[C@@H](CCNCc1ccc(Cl)cc1)C(=O)N1CCCCC1` (10 µM) the morphology score [1] was -0.159 and the SARS-CoV-2 infection rate [2] was 107% (inactive).
`O=C(O[C@H]1C[C@H]2CC[C@@H](C1)[N+]21CCCC1)C(O)(c1ccccc1)c1ccccc1` [trospium] (10 µM) was tested, and the morphology score [1] was 0.0583 and the SARS-CoV-2 infection rate [2] was 102% (inactive).
In the case of `N[C@]1(C(=O)O)CC[C@@H](C(=O)O)C1` (10 µM), the morphology score [1] is reported as 0.188 and the SARS-CoV-2 infection rate [2] is reported as 82% (inactive).
`CCC(CC)C(c1ccc(Nc2nc3ccccc3s2)cc1)n1cncn1` (stereo not given) [talarozole] (10 µM) was tested, and the morphology score [1] was 0.326 and the SARS-CoV-2 infection rate [2] was 74.5% (inactive).
With `O=C1NC(=O)C(c2cnc3ccccn23)=C1c1cn2c3c(cc(F)cc13)CN(C(=O)N1CCCCC1)CC2` (10 µM) the morphology score [1] was -0.436 and the SARS-CoV-2 infection rate [2] was 105% (inactive).
`Cc1noc2c1-c1ccccc1C(c1ccc(Cl)cc1)=N[C@H]2CC(N)=O` (10 µM) was tested, and the morphology score [1] was -0.0562 and the SARS-CoV-2 infection rate [2] was 108% (inactive).
For `CC#CCn1c(N2CCC[C@@H](N)C2)nc2c1c(=O)n(Cc1nc(C)c3ccccc3n1)c(=O)n2C` [linagliptin] (10 µM), the morphology score [1] was -0.0102 and the SARS-CoV-2 infection rate [2] was 110% (inactive).
With `Cc1ccc(NCCCc2ccccc2)c(N)c1` [NFKB-activation-inhibitor-II] (10 µM) the morphology score [1] was 0.238 and the SARS-CoV-2 infection rate [2] was 102% (inactive).
`CC(C)c1ccc(NC(=O)c2cccs2)c(-c2nc3ccccc3[nH]c2=O)c1` (10 µM) was tested, and the morphology score [1] was 0.23 and the SARS-CoV-2 infection rate [2] was 83% (inactive).
`N#Cc1c(O)c2c(-c3ccc(-c4ccccc4O)cc3)csc2[nH]c1=O` (10 µM) was tested, and the morphology score [1] was 0.0882 and the SARS-CoV-2 infection rate [2] was 106% (inactive).
For `CC(CNC1CCCCC1)OC(=O)c1ccccc1` (stereo not given) [hexylcaine] (10 µM), the morphology score [1] was -0.0327 and the SARS-CoV-2 infection rate [2] was 112% (inactive).
`CC(=O)N[C@H]1[C@@H](O)[C@H](O)[C@@H](CO)O[C@@H]1O` [N-acetylmannosamine] (10 µM) was tested, and the morphology score [1] was 0.18 and the SARS-CoV-2 infection rate [2] was 100% (inactive).
In the case of `Clc1ccc(CCCOCCCN2CCCCC2)cc1` [pitolisant] (10 µM), the morphology score [1] is reported as 0.243 and the SARS-CoV-2 infection rate [2] is reported as 81% (inactive).
For `C[C@H](Cn1cnc2c(N)ncnc21)OCP(=O)(O)O` [tenofovir] (10 µM), the morphology score [1] was -0.0359 and the SARS-CoV-2 infection rate [2] was 105% (inactive).
For `Cc1cccc(Nc2ccncc2S(=O)(=O)NC(=O)NC(C)C)c1` [torasemide] (10 µM), the morphology score [1] was 0.215 and the SARS-CoV-2 infection rate [2] was 102% (inactive).
With `CC(NCCC(c1ccccc1)c1ccccc1)c1ccccc1` (stereo not given) [fendiline] (10 µM) the morphology score [1] was 0.771 and the SARS-CoV-2 infection rate [2] was 44% (active).
`O=C(Nc1ncc(SCCN2CCCC2)s1)[C@]1(c2ccc(S(=O)(=O)C3CC3)cc2)C[C@H]1C1CCCCC1` (10 µM) was tested, and the morphology score [1] was 0.767 and the SARS-CoV-2 infection rate [2] was 17% (active).
With `COc1ccccc1N1CCN(CCCCN2C(=O)c3ccccc3C2=O)CC1` (10 µM) the morphology score [1] was 0.185 and the SARS-CoV-2 infection rate [2] was 99% (inactive).
For `NCC(CC(=O)O)c1ccccc1` (stereo not given) [fenigam] (10 µM), the morphology score [1] was 0.256 and the SARS-CoV-2 infection rate [2] was 89% (inactive).
With `CN1CCc2nc(C(=O)N[C@@H]3C[C@@H](C(=O)N(C)C)CC[C@@H]3NC(=O)C(=O)Nc3ccc(Cl)cn3)sc2C1` [edoxaban] (10 µM) the morphology score [1] was 0.0662 and the SARS-CoV-2 infection rate [2] was 94.5% (inactive).
`Cc1ccnc2c1CCCC2C(N)=S` (stereo not given) [isotiquimide] (10 µM) was tested, and the morphology score [1] was 0.0559 and the SARS-CoV-2 infection rate [2] was 113% (inactive).
`CN(C)CC/C=C1/c2ccccc2COc2ccc(CC(=O)O)cc21` [Olopatadine hydrochloride (Opatanol)] (10 µM) was tested, and the morphology score [1] was 0.105 and the SARS-CoV-2 infection rate [2] was 111% (inactive).
`CCOc1cccc(NC(=O)c2ccc(N3CCCC3)c(C(F)(F)F)c2)c1` (10 µM) was tested, and the morphology score [1] was 0.0793 and the SARS-CoV-2 infection rate [2] was 102% (inactive).
With `NS(=O)(=O)C#Cc1ccccc1` [pifithrin-mu] (0.833333 µM) the morphology score [1] was 0.168 and the SARS-CoV-2 infection rate [2] was 92% (inactive).
`O=c1ccc2ccc(O)c(O)c2o1` [daphnetin] (10 µM) was tested, and the morphology score [1] was 0.0316 and the SARS-CoV-2 infection rate [2] was 110% (inactive).
In the case of `C[CH2][Hg][S]c1ccccc1C(=O)[O-].[Na+]` [thiomersal], the “inhibition of SARS-CoV-2 cytopathic effect” value (“inhibition” for short) ([3]; 1 nM) is reported as 0.94% (inactive), the “inhibition” value ([3]; 8.33 nM) is reported as 0.96% (inactive) and the “inhibition” value ([3]; 100 nM) is reported as 1.12% (inactive).
For `CCS(=O)(=O)N(C)[C@@H]1c2cc(C#N)ccc2OC(C)(C)[C@H]1O.CCS(=O)(=O)N(C)[C@H]1c2cc(C#N)ccc2OC(C)(C)[C@@H]1O` (racemic) [chromanol-(+/-)], the “inhibition” value ([3]; 1 nM) was -3.93% (inactive), the “inhibition” value ([3]; 8.33 nM) was 0.47% (inactive) and the “inhibition” value ([3]; 100 nM) was -1.69% (inactive). The “inhibition” value ([3]; 833.33 nM) was -0.89% (inactive) and the “inhibition” value ([3]; 10000 nM) was -1.62% (inactive).
For `CC1=C(C(=O)O)N2C(=O)[C@@H](NC(=O)[C@H](N)C3=CCC=CC3)[C@H]2SC1` [cephradine], the “inhibition” value ([3]; 1 nM) was 0.46% (inactive), the “inhibition” value ([3]; 8.33 nM) was -1.94% (inactive) and the “inhibition” value ([3]; 100 nM) was -0.29% (inactive). The “inhibition” value ([3]; 833.33 nM) was 0.485% (inactive) and the “inhibition” value ([3]; 10000 nM) was -2.73% (inactive).
With `CCCCOc1c(C(=O)c2c(F)cc(C)cc2F)c[nH]c2nncc1-2` the “inhibition” value ([3]; 1 nM) was 0.56% (inactive), the “inhibition” value ([3]; 8.33 nM) was -0.26% (inactive) and the “inhibition” value ([3]; 100 nM) was 0.08% (inactive). For the same molecule, the “inhibition” value ([3]; 833.33 nM) was -0.55% (inactive) and the “inhibition” value ([3]; 10000 nM) was -3.38% (inactive).
With `Cc1cc(OCCCS(C)(=O)=O)cc(C)c1-c1cccc(COc2ccc3c(c2)OC[C@H]3CC(=O)O)c1` the “inhibition” value ([3]; 1 nM) was -1.83% (inactive), the “inhibition” value ([3]; 8.33 nM) was 0.64% (inactive) and the “inhibition” value ([3]; 100 nM) was -0.31% (inactive). For the same molecule, the “inhibition” value ([3]; 833.33 nM) was 3.74% (inactive) and the “inhibition” value ([3]; 10000 nM) was 2.41% (inactive).
`COc1cc(/C=C/C(=O)O)ccc1O` [ferulic-acid] was tested, and the “inhibition” value ([3]; 1 nM) was 2.44% (inactive), the “inhibition” value ([3]; 8.33 nM) was -0.76% (inactive) and the “inhibition” value ([3]; 100 nM) was -1.01% (inactive). The “inhibition” value ([3]; 833.33 nM) was 3% (inactive) and the “inhibition” value ([3]; 10000 nM) was -0.17% (inactive).
In the case of `Cc1cc(NC(=O)Nc2ccc(N(C)C)cc2)c2cc(F)cc(F)c2n1`, the “inhibition” value ([3]; 1 nM) is reported as -0.11% (inactive), the “inhibition” value ([3]; 8.33 nM) is reported as 0.56% (inactive) and the “inhibition” value ([3]; 100 nM) is reported as 1.66% (inactive). For the same molecule, the “inhibition” value ([3]; 833.33 nM) was 3.02% (inactive) and the “inhibition” value ([3]; 10000 nM) was 4.9% (inactive).
`CCCCC(CC)COc1ccc(-c2nc(-c3ccc(OC)cc3)nc(-c3ccc(OCC(CC)CCCC)cc3O)n2)c(O)c1` (stereo not given) [bemotrizinol] was tested, and the “inhibition” value ([3]; 1 nM) was 1.11% (inactive), the “inhibition” value ([3]; 8.33 nM) was 3.46% (inactive) and the “inhibition” value ([3]; 100 nM) was 1.8% (inactive).
With `O=C1NCCN1CCN1CCC(c2cn(-c3ccc(F)cc3)c3ccc(Cl)cc23)CC1` [sertindole] the “inhibition” value ([3]; 1 nM) was -2.53% (inactive), the “inhibition” value ([3]; 8.33 nM) was -4.63% (inactive) and the “inhibition” value ([3]; 100 nM) was -2.36% (inactive). For the same molecule, the “inhibition” value ([3]; 833.33 nM) was -5.98% (inactive) and the “inhibition” value ([3]; 10000 nM) was -11.3% (inactive).
For `CC[C@H](C(=O)N1CCCC[C@H]1C(=O)O[C@H](CCc1ccc(OC)c(OC)c1)c1cccc(OCC(=O)NCCNC(=O)COc2cccc([C@@H](CCc3ccc(OC)c(OC)c3)OC(=O)[C@@H]3CCCCN3C(=O)[C@@H](CC)c3cc(OC)c(OC)c(OC)c3)c2)c1)c1cc(OC)c(OC)c(OC)c1`, the “inhibition” value ([3]; 1 nM) was -3.12% (inactive), the “inhibition” value ([3]; 8.33 nM) was -1.9% (inactive) and the “inhibition” value ([3]; 100 nM) was -0.97% (inactive).
`O=c1[nH]c2cc(Cl)ccc2c(O)c1-c1cccc(Oc2ccccc2)c1` was tested, and the “inhibition” value ([3]; 1 nM) was 1.74% (inactive), the “inhibition” value ([3]; 8.33 nM) was 0.53% (inactive) and the “inhibition” value ([3]; 100 nM) was 2.73% (inactive).
In the case of `CC(=O)[O][Hg][c]1ccccc1` [phenylmercuric-acetate], the “inhibition” value ([3]; 1 nM) is reported as -1.11% (inactive), the “inhibition” value ([3]; 8.33 nM) is reported as -1.71% (inactive) and the “inhibition” value ([3]; 100 nM) is reported as -0.22% (inactive).
With `CC(C)(Cc1ccc2ccccc2c1)NC[C@@H](O)COc1cccc(Cl)c1C#N` the “inhibition” value ([3]; 1 nM) was -1.61% (inactive), the “inhibition” value ([3]; 8.33 nM) was 0.41% (inactive) and the “inhibition” value ([3]; 100 nM) was 0.1% (inactive). The “inhibition” value ([3]; 833.33 nM) was 2.49% (inactive) and the “inhibition” value ([3]; 10000 nM) was 62.5% (active).
For `N=C(N)NC(=N)Nc1cccc(Cl)c1` [m-chlorophenylbiguanide], the “inhibition” value ([3]; 1 nM) was 4.17% (inactive), the “inhibition” value ([3]; 8.33 nM) was 4.54% (inactive) and the “inhibition” value ([3]; 100 nM) was 0.58% (inactive). For the same molecule, the “inhibition” value ([3]; 833.33 nM) was -7.74% (inactive) and the “inhibition” value ([3]; 10000 nM) was -1.2% (inactive).
In the case of `C[C@]12C=CC(=O)C=C1CC[C@@H]1[C@@H]2C(=O)C[C@@]2(C)[C@H]1CC[C@]2(O)C(=O)CO` [prednisone] (10 µM), the morphology score [1] is reported as -0.177 and the SARS-CoV-2 infection rate [2] is reported as 108% (inactive).
In the case of `Cl[C@H]1[C@H](Cl)[C@@H](Cl)[C@@H](Cl)[C@H](Cl)[C@H]1Cl` [lindane], the “inhibition” value ([3]; 1 nM) is reported as -2.48% (inactive), the “inhibition” value ([3]; 8.33 nM) is reported as -1.41% (inactive) and the “inhibition” value ([3]; 100 nM) is reported as -0.79% (inactive).
In the case of `Nc1nc(=O)[nH]cc1F` [flucytosine], the “inhibition” value ([3]; 1 nM) is reported as -1.58% (inactive), the “inhibition” value ([3]; 8.33 nM) is reported as -2.1% (inactive) and the “inhibition” value ([3]; 100 nM) is reported as 0.5% (inactive). The “inhibition” value ([3]; 833.33 nM) was 2.44% (inactive) and the “inhibition” value ([3]; 10000 nM) was 1.48% (inactive).
